Assay results: PubChem BioAssay (NCI)
This is part of a sample that, as a whole, favours compounds with a hit. Of some 79,000 tested, about 15% had one in any assay. Calls of active or inactive are those of the source. Rule as the data show it: active = growth inhibition above about 70%; inactive = the rest.

Assays:
[1] = NCI Yeast Anticancer Drug Screen. Data for the rad50 strain (AID 155);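 also: 0% = growth of vehicle-only cultures of the same strain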; conditions: S. cerevisiae rad50 strain growth inhibition; at 50.0 µM; active compounds read high
Method in brief: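 Cells are treated with compound, grown, and their growth is then scored against vehicle-only cultures of the same repair-deficient yeast strain.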

[2] = NCI Yeast Anticancer Drug Screen. Data for the mec2-1 strain (AID 157); conditions: S. cerevisiae mec2-1 strain, at 50.0 µM, active compounds read high
Method in brief: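 Strain: mec2-1 (DNA repair/cell cycle alteration). Compound exposure, then growth measured; inhibition expressed relative to vehicle.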

[3] = NCI Yeast Anticancer Drug Screen. Data for the sgs1 mgt1 strain (AID 161);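 also: 0% = growth of cultures given vehicle only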; conditions: S. cerevisiae sgs1 mgt1 strain, at 50.0 µM, active compounds read high
Method in brief: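 Inhibition of yeast growth, normalised to vehicle-treated controls, is reported for a strain bearing genetic alterations in DNA damage repair.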

[4] = NCI Yeast Anticancer Drug Screen. Data for the cln2 rad14 strain (AID 165);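 also: 0% = growth equal to vehicle treated cultures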; conditions: S. cerevisiae cln2 rad14 strain, at 50.0 µM, active compounds read high
Method in brief: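 Compounds are applied to the cln2 rad14 yeast strain, and growth is then compared with that of vehicle-treated cultures to give inhibition.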

[5] = NCI Yeast Anticancer Drug Screen. Data for the bub3 strain (AID 167); conditions: S. cerevisiae bub3 mutant strain, at 50.0 µM, active compounds read high
Method in brief: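 Part of a panel of yeast mutants defective in DNA damage repair or cell cycle regulation. Each strain is grown with compound, and inhibition is calculated relative to solvent-treated cultures.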

[6] = NCI Yeast Anticancer Drug Screen. Data for the mlh1 rad18 strain (AID 175); conditions: S. cerevisiae mlh1 rad18 strain growth inhibition; at 50.0 µM; active compounds read high
Method in brief: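 Read-out is yeast growth inhibition, calculated against vehicle-only controls. The compound was applied to a strain engineered with DNA damage repair alterations.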

Measured: growth inhibition

Cc1ccc(N=Nc2c(O)n(C)c(=O)n(C)c2=O)cc1C
inactive: [1] -8.3% | [2] -5.7% | [3] -17.2% | [4] 3.95% | [5] -18.6% | [6] -12.8%

O=C1c2ccccc2OCC1CS(=O)(=O)CC1COc2ccccc2C1=O (stereo unspecified)
inactive: [1] -9.5% | [2] 9.7% | [3] -5.45% | [4] 16.2% | [5] -0.5% | [6] 7.4%

CCOC(=O)Cn1c(=O)c(-c2ccccc2NC(C)=O)nc2ccccc21
inactive: [1] -12.3% | [2] -3.65% | [3] -7.9% | [4] -6.1% | [5] 0.4% | [6] -14.1%

C=CNC(=S)n1nc(-c2ccccc2NC(=O)C(F)(F)F)c(=O)n(C(=S)NC=C)c1=S
inactive: [1] 31.4% | [2] 38.5% | [3] 30.4% | [4] -0.55% | [5] -9.1% | [6] 24.9%

NCc1ccccc1
inactive: [1] -2.5% | [2] 7.75% | [3] -2.2% | [4] -41.4% | [5] -18.9% | [6] -3.85%

COC1=NC2(C)C(C)=C(c3ccccc3)C1(C)c1ccccc12 (stereo unspecified)
inactive: [1] -12.2% | [2] -4.4% | [3] -14.6% | [4] -46.8% | [5] 7.25% | [6] -3.8%

C/C=C(/C)C(=O)O[C@H]1CC[N+]2([O-])CC=C(COC(=O)[C@@](O)([C@H](C)OC)C(C)(C)O)[C@H]12 (stereo partly specified)
inactive: [1] -13.1% | [2] -5.1% | [3] -3.45% | [4] 7.5% | [5] 6.75% | [6] 12.5%

CC12CCC(CC1C(=O)O)C2 (stereo unspecified)
inactive: [1] 19.4% | [2] 16.3% | [3] 24.9% | [4] 22.1% | [5] 9.75% | [6] 15.3%

O=CN/C=C\c1cc(O)ccc1O
inactive: [1] 3.1% | [2] 4.45% | [3] -2.6% | [4] 21.4% | [5] 16.9% | [6] 13.1%

CCOC(=O)c1ccc(NC(=O)Nc2ccc(OC)c([N+](=O)[O-])c2)cc1
inactive: [1] -5.9% | [2] -3.6% | [3] 12.5% | [4] -15.7% | [5] 17.8% | [6] -5.2%

COc1ccc(COCC[C@H](C)OC2OC(CO)C(O)C(O)C2O)cc1 (stereo partly specified)
inactive: [1] 13.9% | [2] -8.75% | [3] -12.9% | [4] -6.2% | [5] 5.25% | [6] -71%

O=C(CCCCCCCCC(=O)OCC1OC(n2cnc3c(=O)[nH]cnc32)C(O)C1O)OCC1OC(n2cnc3c(=O)[nH]cnc32)C(O)C1O (stereo unspecified)
inactive: [1] -47.5% | [2] -44.7% | [3] -42.3% | [4] -8.3% | [5] -22.9% | [6] -35.3%

Cc1cc2c(c3ccccc13)Cc1ccccc1-2
inactive: [1] -5.65% | [2] 9.2% | [3] -7% | [4] 7.35% | [5] 15.4% | [6] -13.8%

CC(=O)NCC1(c2ccccc2)CCN(Cc2ccccc2)CC1
inactive: [1] -6.8% | [2] -17.3% | [3] -11.7% | [4] 5.7% | [5] -17% | [6] -14.2%

CCOC(=O)c1nc(SC)sc1NC(=O)c1ccc([N+](=O)[O-])cc1
inactive: [1] -11% | [2] -24.8% | [3] -30.8% | [4] 27.1% | [5] -14.7% | [6] -21.6%

O=C(Cl)Cc1ccccc1[N+](=O)[O-]
inactive: [1] 14.5% | [2] 14.6% | [3] 12.4% | [4] 6.55% | [5] -20.4% | [6] 12.9%

C=C(C(=O)O)C(=O)O
inactive: [1] -14.4% | [2] -3.6% | [3] -2.2% | [4] 4.35% | [5] 2% | [6] -4.7%

CCN(Cc1ccc(CN(CC)C(=O)c2c(-c3ccccc3)noc2C)cc1)C(=O)c1c(-c2ccccc2)noc1C
inactive: [1] 13.6% | [2] -8.1% | [3] 5.1% | [4] 17.8% | [5] 0.2% | [6] -13.6%

Nc1[nH]c(=S)[nH]c(=S)c1N
inactive: [1] -30.6% | [2] -8.6% | [3] -15.2% | [4] -44.8% | [5] -15.3% | [6] -25.4%

CC(NC(=O)c1ccccc1)C(=O)O (stereo unspecified)
inactive: [1] 25.4% | [2] -6.4% | [3] -26.6% | [4] -24.2% | [5] 0.6% | [6] 27.7%

O=C(Nc1ccccc1)c1cccnc1
inactive: [1] -4% | [2] -18.4% | [3] -0.2% | [4] -13.9% | [5] -2.75% | [6] -2.65%

CCCCN(Cc1ccccc1)C(=O)NC(C)(C)C
inactive: [1] 2.15% | [2] 33.9% | [3] 8.1% | [4] 3.45% | [5] 25.8% | [6] 18.6%

C[N+]1(C)C2CC(=O)CC1C1CC12 (stereo unspecified)
inactive: [1] -10.2% | [2] 7.4% | [3] 4.55% | [4] -2.15% | [5] 12.1% | [6] -16%

COc1ccc2c(c1OC)C(=O)O[C@@H]2[C@H]1c2c(cc3c(c2OC)OCO3)CCN1C
inactive: [1] 5.7% | [2] -28.9% | [3] -27.8% | [4] 6.75% | [5] -7.35% | [6] 11.3%

CCSCCC(Nc1ncnc2nc[nH]c12)C(=O)O (stereo unspecified)
inactive: [1] -17.8% | [2] 8.75% | [3] -5.65% | [4] -17% | [5] -4.8% | [6] -19.4%

CCCCN(CCCC)CC(C)O (stereo unspecified)
inactive: [1] -21.8% | [2] -35.8% | [3] -22.4% | [4] 16.9% | [5] -12.9% | [6] -18.6%

O=C(C[N+]12CC=C(CO)C1C(O)CC2)c1ccc(Br)cc1 (stereo unspecified)
inactive: [1] 5.55% | [2] -6.25% | [3] -15.5% | [4] -24.4% | [5] 3.35% | [6] -4%

O=C(O)CSC(CC(=O)O)C(=O)O (stereo unspecified)
inactive: [1] 10.3% | [2] -9.4% | [3] 17.7% | [4] 8.85% | [5] 21.6% | [6] 4.25%

OC/C=C(\I)CCCOCOCc1ccccc1
inactive: [1] -14.4% | [2] -4.35% | [3] -7.35% | [4] -18.4% | [5] -10.5% | [6] -36.2%

Cc1ccc(C2=Nc3cccc4cccc(c34)N2)cc1
inactive: [1] -40% | [2] -71.7% | [3] -26.3% | [4] 11.1% | [5] -2.2% | [6] -8.85%

N#Cc1ccc2c(c1)Sc1ccccc1N2
inactive: [1] 7.5% | [2] 3.05% | [3] -2.9% | [4] -43.4% | [5] -31% | [6] 21.7%

FC(F)(F)C1(F)C(F)(F)C(F)(F)C(F)(F)C(F)(F)C1(F)F
inactive: [1] 16.3% | [2] -39.1% | [3] -4.95% | [4] -96.2% | [5] -24.1% | [6] 27.9%

CC(=O)Nc1ccc(S(=O)(=O)[N-]C2C(=O)c3ccccc3C(=O)C2[n+]2ccccc2)cc1 (stereo unspecified)
inactive: [1] 25.4% | [2] 23.1% | [3] 28% | [4] -0.35% | [5] 27.8% | [6] -1.8%

CN(C)CCNS(=O)(=O)N(C)C
inactive: [1] -25.1% | [2] -25.1% | [3] -24.4% | [4] 7.45% | [5] -51.8% | [6] 8.45%

Cc1[nH]nc(N)c1C(N)=O
inactive: [1] 5.2% | [2] 2.5% | [3] 26.6% | [4] 1.2% | [5] 0.85% | [6] 5.85%

Cc1ccccc1N1C(N)=C(C#N)C(C#N)(C#N)C1c1ccccc1 (stereo unspecified)
active: [6] 87.8%
inactive: [1] 8.8% | [2] 22.2% | [3] -14.6% | [4] -10.6% | [5] -12.4%

CCCCCCCCCCCCOc1ccc2ccccc2c1
inactive: [1] -7.2% | [2] 15.9% | [3] 0.85% | [4] -17.6% | [5] -6.45% | [6] -8.15%

O=S(=O)(Cc1ccccc1)C(I)c1ccccc1 (stereo unspecified)
inactive: [2] 55.9% | [3] 65.5% | [4] 51% | [5] 60.7%
active: [1] 82.2% | [6] 73%

CCOC(=O)c1oc2c(OC)ccc3c2c1CCC3
inactive: [1] 7.7% | [2] 4% | [3] 1.8% | [4] -9.4% | [5] -6.25% | [6] 30.8%

CC1=CC(C(O)C(C)C)C(C)(Cc2ccc(C)cn2)NC1c1ccccc1 (stereo unspecified)
inactive: [1] 50.6% | [2] -6.3% | [3] 5.45% | [4] 15.2% | [5] -2.05% | [6] 0.5%

NC(=O)c1ccccc1C(N)=O
inactive: [1] 13.4% | [2] -10.6% | [3] 8.95% | [4] 30.7% | [5] -11.8% | [6] -31.9%
